Source: PubChem
Most compounds without a hit are left out; they make up all but 3.4% or so of the library.
ADAM17 inh = ADAM17 inhibitors, primary screen, biochemical, QFRET | inhibition, % at 6.95 µM | recombinant ADAM17, EDANS/DABCYL FRET peptide cleavage | AID 720648, 2013 | 370,000 tested, 0.83% active;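 active means inhibition above the mean of compounds lying between control limits plus 3 SD, set per campaign, cut at about 8.5% in these data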;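 further: 0% = DMSO-only wells as the low control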
HGIII-sPLA2 inh = human group III sPLA2 inhibitors, primary screen, biochemical, QFRET, BODIPY PC-A2 liposome substrate. 370,000 tested, 0.56% active. Group 3 secretory phospholipase A2 (Homo sapiens), Q9NZ20. QFRET BODIPY PC-A2 liposome hydrolysis, fluorescence. inhibition, % at 12.2 µM. AID 743126, 2013;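 active means inhibition above mean plus 3 SD of compounds lying within the high and low control bounds, cut at about 19% in these data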;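 further: 0% = median of test compound wells and 100% = no enzyme DMSO wells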
proKLK7 act = proKLK7 zymogen activators, primary screen, biochemical, fluorescence intensity. purified proKLK7, EDANS-DABCYL substrate fluorescence; 100% is mature enzyme control, 0% vehicle. activation, % at 7 µM. 370,000 tested, 0.9% active. AID 652039, 2013;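 active means activation above the mean of all tested compounds plus 3 SD, computed per campaign excluding outliers beyond control limits, cut at about 13% in these data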
PLC-beta3 inh = human PLC-beta3 inhibitors, primary screen, biochemical, fluorescence | 370,000 tested, 0.18% active | inhibition, % at 12.2 µM | Purified PLC-beta3, fluorogenic substrate | 1-phosphatidylinositol 4,5-bisphosphate phosphodiesterase beta-3 (Homo sapiens), Q01970;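 further: 0% = median of compound wells on plate and 100% = full blocker control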
ADAM10 inh = human ADAM10 inhibitors, primary screen, biochemical, QFRET, HTS. recombinant ADAM10, EDANS/DABCYL FRET peptide cleavage, 3 h. inhibition, % at 7 µM. 370,000 tested, 0.62% active. AID 720582, 2013;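 active means inhibition above a per-campaign cutoff equal to the mean of compounds falling between control-based bounds plus 3 SD, cut at about 20% in these data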;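 further: 0% = DMSO wells while the 100% control is not disclosed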
PLC-gamma1 inh = PLC-gamma1 enzyme inhibitors, primary screen, biochemical, fluorescence, purified enzyme | inhibition, % at 12.2 µM | fluorogenic substrate | 370,000 tested, 0.84% active; in the data active means inhibition above about 9.5%
PLCgamma1 ctr = PLC-gamma1 enzyme inhibitors, counter-screen for PLC-beta3 inhibitor project, biochemical, fluorescence; inhibition, % at 12.3 µM; shares compounds with PLC-gamma1 inh; purified PLC-gamma1, fluorogenic substrate; AID 743258, 2014; 3,300 tested, 3.1% active; in the data active means inhibition above about 9.5%
PLCb3 confirm = PLC-beta3 inhibitor confirmation, biochemical, fluorescence, purified enzyme; shares compounds with PLC-gamma1 inh; fluorogenic substrate fluorescence; inhibition, % at 12.3 µM; 3,300 tested, 1% active
* marks the source's active call; other numbers are inactive results; x = not tested or not shown. Unless noted, no stated cut-off is given here; in the data, active means inhibition above about 11%; inactive means the rest.

SMILES	ADAM17 inh	HGIII-sPLA2 inh	proKLK7 act	PLC-beta3 inh	ADAM10 inh	PLC-gamma1 inh	PLCgamma1 ctr	PLCb3 confirm
O=C1Cn2c(nc3ccccc32)-c2ccccc2N1	1	-3	-15	-54	-10	-39	x	x
CC(C)[C@H](NC(=O)c1ccccc1)C(=O)OCc1nnc(-c2ccccc2)o1	-3	7	0	-5	5	12*	-3	-1
CCC(=O)Nc1cccc(-c2cn3ccsc3n2)c1	-6	-1	1	1	-2	-2	x	x
COc1ccc2c(c1)OC(O)(C(F)F)CC2=O (configuration not stated)	3	2	0	2	3	12*	-9	-3
COc1ccc2c(c1)[C@@]1(OCCC=C[C@H]1C)C(=O)N2Cc1ccc(Br)cc1	5	0	0	1	9	4	x	x
Cc1ccc(NC(=O)CSc2n[nH]c(-c3ccco3)n2)c(C)c1	-6	5	0	-12	-3	10*	0	-7
COc1ccc(NC(=S)NNc2ccc([N+](=O)[O-])cc2S(=O)(=O)Nc2ccc(C)cc2C)cc1	7	-3	-1	-7	4	-2	x	x
CCCCCC(=O)NC1CCCCN(Cc2ccccc2C)C1=O (configuration not stated)	1	1	0	1	3	5	x	x
CCn1c(CNC(=O)COc2ccc(C(C)C)cc2)nnc1SCC(=O)Nc1ccc(F)cc1	4	-10	0	2	3	2	x	x
CCCCn1c(NCc2ccccc2O)nc2ccccc21	1	-13	0	3	4	-1	x	x
N#Cc1ccc2nc(-c3ccc(CN4CCC5(CC4)CNc4ccccc45)cc3)c(-c3ccccc3)nc2c1	4	10	0	-4	-16	-7	x	x
Nc1nonc1-c1nc2ccccc2n1Cc1ccc(Cl)cc1	-3	11	0	-6	-2	11*	-8	-6
CC(CN1CCOCC1)OC(=O)c1cccc(Br)c1 (configuration not stated)	5	0	1	12*	6	5	-1	1
COC(=O)NCc1ccc(CNC(=O)OC)cc1	0	8	0	6	0	3	x	x
COc1ccc(Cn2c(C)c(CC(=O)Nc3ccc(Oc4cccnc4)c(C)c3)c3ccccc32)cc1	2	-3	0	-19	-2	-13	x	x
N#CCNC(=O)C1c2ccccc2Oc2ccccc21	2	0	0	0	5	13*	-3	1
O=C(OCC(=O)C12CC3CC(CC(C3)C1)C2)c1cnccn1	0	5	0	3	-6	12*	1	1
Cc1ccc(C(=O)OCC(=O)Nc2ccccc2C(F)(F)F)cc1S(=O)(=O)N1CCCCC1	1	-10	1	-4	5	9.8*	3	5
C/C=C(\C)CN1CCCC(CO)(Cc2ccccc2)C1 (configuration not stated)	2	-4	0	-5	4	12*	-2	0
CCC[C@H]1[C@@H](OC(=O)NCc2ccc(Cl)cc2)CC[C@@]23CCCN2C(=O)CCC[C@@H]13	-3	-8	x	2	3	1	x	x
O=C1NC(Cc2ccccc2)c2nc3cc(F)ccc3c(=O)n2-c2ccccc21 (configuration not stated)	6	4	1	-1	0	11*	-5	-5
